This is an account of results in PubChem BioAssay AID1851 (National Center for Advancing Translational Sciences (NCATS), 2009).

Hit rate of the full screen: of about 16,000 compounds, about 5,700 (36%) were called active. About 24% were inconclusive and are not listed. Calls follow the shape of the dose curve; as a rule, active = well fitted curve in the direction sought with a large enough effect; inconclusive = small, poorly fitted or top-dose-only effect, or effect the other way; inactive = no such curve, though single readings can be large or run the other way. The list shows a part of the results.
% is scaled to controls: 0 for no effect and ±100 for the full control effect.

The target in this assay is Cytochrome P450 1A2 (Homo sapiens) (UniProt P05177). Briefly: Cytochrome panel assay with activity outcomes. The conditions noted are these: recombinant CYP, pro-luciferin dealkylation, luminescence, p450-cyp1a2; series mostly up to 57.1 µM.
Sequence of Cytochrome P450 1A2 (Homo sapiens) (P05177 whole entry, looked up): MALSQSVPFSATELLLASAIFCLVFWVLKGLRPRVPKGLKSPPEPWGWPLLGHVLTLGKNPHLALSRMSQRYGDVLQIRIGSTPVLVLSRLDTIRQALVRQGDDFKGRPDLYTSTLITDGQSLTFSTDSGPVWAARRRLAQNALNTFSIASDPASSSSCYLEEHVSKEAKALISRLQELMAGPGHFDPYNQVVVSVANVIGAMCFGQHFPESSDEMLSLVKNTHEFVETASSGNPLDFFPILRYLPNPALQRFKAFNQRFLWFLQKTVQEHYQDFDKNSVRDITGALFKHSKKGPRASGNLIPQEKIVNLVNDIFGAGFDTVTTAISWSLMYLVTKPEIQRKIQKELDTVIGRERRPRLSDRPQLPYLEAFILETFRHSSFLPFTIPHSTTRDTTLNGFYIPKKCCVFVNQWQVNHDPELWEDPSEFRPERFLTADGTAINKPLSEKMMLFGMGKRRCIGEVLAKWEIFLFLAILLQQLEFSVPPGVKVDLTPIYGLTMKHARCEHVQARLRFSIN
Take `CCCNC(=O)OC[C@@H]1O[C@H](CCO/N=C(\C)CCN2CCCc3nc(C)c(C)cc32)C=C[C@@H]1Oc1ccc(OC)cc1`: the activity, negative = inhibition was 0.587% [at 11.4 µM] (inactive). In the case of `O=c1nc(N2CCOCC2)ccn1-c1nc(-c2ccccc2)oc1-c1ccccc1`, the AC50 entry was “inactive”.

For `COc1ccc(C(=O)CN2C(=O)NC(C)(c3ccccc3)C2=O)cc1OC` (centres undefined), the AC50 entry is “inactive”.

For the compound `Cc1cccc(NC(=O)c2cc(=O)c3ccccc3o2)n1`, the AC50 is 2 µM (active).

For the compound `CCCOc1ccc(-c2nc(N)n[nH]2)cc1`, the AC50 was 15.8 µM (active).

`OC(COc1ccc(OCC(O)CN2CCCCCC2)cc1)CN1CCCCCC1` (centres undefined): the AC50 result is “inactive”. In the case of `N#C/C(=N\O)c1nc(-c2ccccc2)cs1`, the AC50 was 6.31 µM (active). For the compound `CCCC[P+](CCCC)(CCCC)Cc1ccc(NC(=O)[C@@H](Cc2ccc3ccccc3c2)NC(=NC2CCCCC2)NC2CCCCC2)cc1`, the AC50 was 31.6 µM (active). For `CCNc1ncc2nc(C)c(=O)n(Cc3cccs3)c2n1`, the AC50 was 2 µM (active). For the compound `CC(=O)OCC1=C(C(=O)O)N2C(=O)[C@@H](NC(=O)Cc3cccs3)[C@@H]2SC1`, the AC50 entry is “inactive”.

With `Cc1ccccc1OCCNC(=O)c1ccccc1Sc1ccccc1C#N`, the AC50 is 14.1 µM (active). On the same count and under the same terms, as for `Cc1cc(-c2c(C)[nH]n(-c3ccccc3)c2=O)n(-c2ccccc2)n1`, the entry is “inactive”; as for `Cc1cc(C(C)(C)C)cc(CNC2CCCCC2)c1O`, 3.16 µM (active). For the compound `COCCN1CN=C(Nc2nc3ccccc3s2)NC1`, the AC50 result is “inactive”. On to `COc1ccccc1OCCCOc1ccc([N+](=O)[O-])cc1Cl`, for which the AC50 was 2 µM (active). In the case of `O=c1[nH]c(SCc2c(Cl)c(Cl)c(Cl)c(Cl)c2Cl)nc(=S)[nH]1`, the AC50 was 1 µM (active). Consider `CC(C)(Oc1ccc([C@@H]2CC2(Cl)Cl)cc1)C(=O)O`, for which the AC50 entry was “inactive”. For `C#C[C@H](N)CCC(=O)O`, the AC50 entry was “inactive”. As for `Cc1cc(N)n2ncc(-c3ccc(Cl)cc3)c2n1`, the concentration at half-maximal activity (AC50) was 1.26 µM (active).

Take `Cc1ccc(NC(=S)NCCN2CCOCC2)cc1C`: the AC50 result was “inactive”.

In the case of `CO/N=C\C[C@@H]1C=C[C@H](OC(C)=O)[C@H](COC(C)=O)O1`, the activity, negative = inhibition was -9.17% [at 11.4 µM] (inactive). In the case of `CCOc1ccc(S(=O)(=O)NCc2ccc(F)cc2)c2cccnc12`, the AC50 result was “inactive”. Turning to `CSc1n[nH]c(-c2sccc2OCc2ccc(C)cc2)n1`, the AC50 was 1.41 µM (active). Still for that read-out and setting: as for `CCN(CC)C(=O)C1CCN(S(=O)(=O)c2ccc3oc4ccccc4c3c2)CC1`, the entry is “inactive”. Consider `Cc1cc(NS(=O)(=O)c2ccc(NC(=O)CN3C(=O)c4ccccc4C3=O)cc2)nc(C)n1`, for which the AC50 result is “inactive”. With `O=C1CC[C@H](NC(=O)c2ccccc2)C(=O)N1`, the activity, negative = inhibition was -20.9% [at 11.4 µM] (inactive). For the compound `COc1c(O)cc2c(c1O)[C@@H]1O[C@@H](CO)[C@@H](O)[C@@H](O)[C@@H]1OC2=O`, the AC50 result is “inactive”.

For `COc1ccc(CN(CCC#N)C(=S)NC(=O)c2ccccc2)cc1`, the AC50 is 5.01 µM (active). Still for that read-out and setting: to `C[n+]1cc2c3c(ccc2c2ccc4cc5c(cc4c21)OCO5)OCO3` belongs 3.98 µM (active). Consider `COc1ccc2c(c1[N+](=O)[O-])CCC/C2=N/OC(=O)c1ccccc1SC`, for which the AC50 was 0.794 µM (active). `COC(=O)c1c(-c2cc(OC)c(OC)c(OC)c2)c2ccc(OCc3ccccn3)cc2c(=O)n1-c1ccc(N)cc1`: the AC50 entry is “inactive”.

Turning to `O=C(c1ccco1)N1CCC[C@@]2(CCN(Cc3nccs3)C2)C1`, the AC50 entry is “inactive”. Turning to `NC(=S)N/N=C/c1ccccc1OCc1cccc(Cl)c1`, the AC50 is 2.24 µM (active). As for `O=c1cc(-c2ccccc2)[nH]n1-c1ccc([N+](=O)[O-])cc1`, the AC50 is 22.4 µM (active). With `CN(C)CCOC(=O)[C@@H](c1ccccc1)C1(O)CCCC1`, the AC50 entry was “inactive”. On the same count and under the same terms, as for `C[C@H](Oc1ccccc1)C(=O)N[C@@H]1C(=O)N2[C@@H]1SC(C)(C)[C@@H]2C(=O)O`, the entry is “inactive”; as for `C[C@@]1(C(NC(=O)c2ccccc2)c2ccc(-c3ccccc3)cc2)C[C@H]1C1CCCCC1` (some centres undefined), “inactive”.

As for `C[C@H]1CC[C@H]2C(=O)N[C@H](Cc3ccccc3)C(=O)N2[C@@H]1c1ccccc1`, the activity, negative = inhibition was -2.57% [at 11.4 µM] (inactive).

For `O=C(O)/C=C/C(=O)Nc1ccc(F)cc1F`, the AC50 result was “inactive”. For the compound `Cc1nn2c(NCC(C)C)c3c(nc2c1-c1ccccc1)CCC3`, the AC50 is 2.82 µM (active). On the same count and under the same terms, to `COc1cccc(Cn2c(=O)c(-c3cn(C)c4ccccc34)nc3cncnc32)c1` belongs 1 µM (active). Regarding `COc1ccc(C(=O)NNC(=O)Cc2ccc(-c3ccccc3)cc2)cc1OC`, the AC50 entry is “inactive”. Turning to `CCC(C(=O)c1ccccc1)N(C(=O)c1ccccc1Cl)N1C(=O)C2C3C=CC(C3)C2C1=O` (centres undefined), the AC50 entry is “inactive”.

For `CCN1C(=O)C(O)(CC(=O)/C=C/C=C/c2ccccc2)c2ccccc21` (centres undefined), the AC50 is 10 µM (active).

Turning to `O=C1CCCC=C1[C@@H](O)CCOC(c1ccccc1)(c1ccccc1)c1ccccc1`, the activity, negative = inhibition is -6.79% [at 11.4 µM] (inactive).

For the compound `C[N+](C)(N)Cc1csc(-c2ccc(Cl)cc2)n1`, the activity, negative = inhibition is -4.22% [at 2.29 µM] (inactive). Take `COc1ccc(-c2ccc(=O)n(CC(=O)Nc3nnc(C(C)C)s3)n2)cc1OC`: the AC50 entry was “inactive”. `Cc1noc(C)c1-c1ccc2ncnc(N3CCN(C)CC3)c2c1`: the AC50 is 12.6 µM (active). The same measure, in the same setting: as for `Fc1ccc(-c2[nH]ncc2-c2nnnn2-c2ccccc2)c(F)c1`, the entry is “inactive”.

For the compound `Cc1cccc(CNc2ccnc(-c3ccccc3CN(C)C)n2)c1`, the AC50 is 3.16 µM (active). As to `CC(=O)OC[C@@H]1O[C@H](CCO/N=C(\C)CCC(=O)OC[C@@H]2O[C@H](C#Cc3ccccc3)C=C[C@@H]2Oc2ccc(C)cc2)C=C[C@@H]1OC(C)=O`, the activity, negative = inhibition was -1.59% [at 11.4 µM] (inactive).

For the compound `Cc1ccccc1-c1nc(N2CCOCC2)c2ccccc2n1`, the AC50 was 2 µM (active). `COc1ccccc1C(c1nnnn1C(C)(C)C)N1CCCc2ccccc21` (centres undefined): the AC50 entry was “inactive”. As for `Cc1csc(NC(=O)CNS(=O)(=O)c2cccs2)n1`, the AC50 was 12.6 µM (active). As for `Cc1ncc(CO)c(CO)c1O`, the activity, negative = inhibition is -13% [at 25.6 µM] (inactive).

On to `CC(C)(C)OC(=O)COc1cc(OCC(=O)OC(C)(C)C)c2c(=O)cc(-c3ccccc3)oc2c1`, for which the AC50 result is “inactive”.

`FC(F)(F)c1cc(CN2CCC3(CCNCC3)CC2)cc(C(F)(F)F)c1`: the AC50 result is “inactive”.

Consider `Cc1ccc2c(c1)C1(SCCS1)C(=O)N2`, for which the AC50 was 0.891 µM (active). On the same count and under the same terms, as for `CCN(c1ccccc1)S(=O)(=O)c1ccc(NC(=S)NC(=O)c2ccc(Br)o2)cc1`, the entry is “inactive”; as for `Cc1ccccc1-c1nc(N(C)Cc2ccco2)c2ccccc2n1`, 1.58 µM (active).

Regarding `Cc1cccn2c(=O)c(C=NCc3ccco3)c(Nc3ccc(SC(F)F)cc3)nc12`, the AC50 was 0.562 µM (active). `COC(=O)CSc1nnc(CNc2ccc(Cl)cc2)n1-c1ccccc1`: the AC50 is 12.6 µM (active).

As to `COc1ccccc1N1CCN(Cc2cc(=O)n3ccsc3n2)CC1`, the AC50 result was “inactive”. On to `CCOC(=O)CSc1cc(C(F)(F)F)nc(-c2ccccn2)n1`, for which the AC50 is 2.24 µM (active).

As to `COCC(=O)N1CCC2(CC1)CCN(C(=O)Nc1ccc(OC)cc1)CC2`, the AC50 result is “inactive”. For `CCOc1c2ccc(C(=O)NCc3ccco3)cc2nn1CC`, the AC50 was 2.51 µM (active). Same read-out and setting: as for `CC1CCN(S(=O)(=O)c2ccc3c(c2)C(=NO)c2cc(S(=O)(=O)N4CCC(C)CC4)ccc2-3)CC1`, the entry is “inactive”.

Regarding `O=C1C2C3C=CC(C3)C2C(=O)N1c1ncn[nH]1` (centres undefined), the AC50 result is “inactive”.

Regarding `CN1CCN(CCCBr)CC1`, the activity, negative = inhibition was -20.9% [at 11.4 µM] (inactive). `Cn1cc(-c2nc3cncnc3n(CCN)c2=O)c2ccccc21`: the AC50 is 6.31 µM (active). For the compound `C[C@@H](C(=O)O)c1ccc(C(=O)c2cccs2)cc1`, the AC50 entry is “inactive”. `CNC(=O)c1nnn(Cc2ccccc2)c1NC(=O)C(F)(F)F`: the AC50 result is “inactive”.

Turning to `CN1CCc2c(cc(O)c(O)c2Cl)[C@H](c2cccc(Cl)c2)C1`, the AC50 result is “inactive”.

Consider `CCCNc1nc(NCC)nc(OC)n1`, for which the AC50 is 11.2 µM (active). Take `CCOC(=O)CCN1C(=O)[C@H]2[C@H]3[C@H](O)[C@H](O)C/C(=N/OC[C@@H](O)COCc4ccco4)[C@@H]3CC[C@@H]2C1=O`: the activity, negative = inhibition was -1.07% [at 11.4 µM] (inactive).

In the case of `Cc1c(NC(=O)Cn2ccc([N+](=O)[O-])n2)c(=O)n(-c2ccccc2)n1C`, the AC50 result was “inactive”. On the same count and under the same terms, as for `C=CCSc1nn2c(=O)c3ccccc3nc2s1`, the figure is 1 µM (active); as for `Cc1cc(Oc2ccccc2)nc(-c2ccccc2)n1`, 1.58 µM (active).

As for `COC(=O)Cn1nc(-c2ccccc2)n(-c2ccccc2)c1=S`, the AC50 is 15.8 µM (active). `Nc1ccccc1SCc1csc(-c2ccc(Cl)cc2)n1`: the AC50 was 0.631 µM (active). For the compound `COc1ccc(Oc2ncc3nc(C)c(=O)n(C)c3n2)cc1`, the AC50 is 12.6 µM (active). As to `O=C(O)c1cc(=O)[nH]c(=S)[nH]1`, the activity, negative = inhibition was -10.7% [at 2.29 µM] (inactive). For `Cc1ccc(-c2nc(-c3nccc4ccccc34)oc2-c2ccccc2)cc1`, the AC50 is 2.51 µM (active). As to `Cc1c(NC(=O)CCCOc2ccccc2)cccc1[N+](=O)[O-]`, the AC50 is 12.6 µM (active). Regarding `Clc1ccccc1-c1nc(Nc2ccncc2)c2ccccc2n1`, the AC50 was 0.501 µM (active). `Cc1nc(S(=O)(=O)N(C)c2ccccc2)c(C#N)c(C)c1Cl`: the AC50 was 15.8 µM (active). Consider `Cc1cccc(CNc2ccnc(-c3ccccc3C(F)(F)F)n2)c1`, for which the AC50 was 6.31 µM (active). `COc1ccc(O[C@H]2C=C[C@@H](c3ccccc3)O[C@H]2CO/N=C2/c3cc(OC)ccc3O[C@@H](c3cccc(OC)c3)[C@H]2O)cc1`: the activity, negative = inhibition was 1.3% [at 11.4 µM] (inactive). As to `O=C(O)c1ccccc1CN1CCC[C@@H](C(=O)O)C1`, the activity, negative = inhibition is -5.22% [at 11.4 µM] (inactive). For the compound `COc1ccc(-c2nc3cnc(N4CCNCC4)nc3n(Cc3ccc(F)cc3)c2=O)cc1`, the AC50 entry was “inactive”. `CC1Cc2ccccc2N1C(=O)C1CCCCN1S(=O)(=O)c1ccccc1` (centres undefined): the AC50 entry is “inactive”.

Regarding `CC(C)NC(=O)N1CCC2(CC1)CCN(C(=O)c1csnn1)CC2`, the AC50 result was “inactive”. In the case of `COc1ccc(NC(=O)C2CCN(C(=O)c3cccs3)CC2)c(OC)c1`, the AC50 result is “inactive”. On to `Cc1sc(NC(=O)/C=C/c2ccc(C(C)C)cc2)c(C#N)c1C`, for which the AC50 result was “inactive”. `COC(=O)c1sccc1NC(=O)CSc1ccc(Cl)cc1`: the AC50 is 14.1 µM (active).

On to `CCOC(=O)CSc1n[nH]c(NC(=O)c2cccc(C)c2)n1`, for which the half-maximal activity concentration (AC50) is 15.8 µM (active). Turning to `COc1ccccc1CN1CC[C@@]2(CCCN(C(C)=O)C2)C1`, the AC50 result is “inactive”.

In the case of `O=C(O)[C@@H]1[C@@H](C(=O)Nc2ncccn2)[C@@H]2C=C[C@@H]1O2`, the activity, negative = inhibition was -13.2% [at 2.29 µM] (inactive). For `O=C(Nc1ccccn1)c1ccco1`, the AC50 was 11.2 µM (active).
